In the library only some 9.6% were active in any assay of this set; here they are far more common.
USP30 block – blocks human USP30 ubiquitin-rhodamine cleavage; Q70CQ3; inhibition, % at 25 µM; 5.3% of 47,000 active; AID 1645860; purified USP30, Ub-rhodamine cleavage fluorescence
Target sequence (Q70CQ3 whole entry, looked up): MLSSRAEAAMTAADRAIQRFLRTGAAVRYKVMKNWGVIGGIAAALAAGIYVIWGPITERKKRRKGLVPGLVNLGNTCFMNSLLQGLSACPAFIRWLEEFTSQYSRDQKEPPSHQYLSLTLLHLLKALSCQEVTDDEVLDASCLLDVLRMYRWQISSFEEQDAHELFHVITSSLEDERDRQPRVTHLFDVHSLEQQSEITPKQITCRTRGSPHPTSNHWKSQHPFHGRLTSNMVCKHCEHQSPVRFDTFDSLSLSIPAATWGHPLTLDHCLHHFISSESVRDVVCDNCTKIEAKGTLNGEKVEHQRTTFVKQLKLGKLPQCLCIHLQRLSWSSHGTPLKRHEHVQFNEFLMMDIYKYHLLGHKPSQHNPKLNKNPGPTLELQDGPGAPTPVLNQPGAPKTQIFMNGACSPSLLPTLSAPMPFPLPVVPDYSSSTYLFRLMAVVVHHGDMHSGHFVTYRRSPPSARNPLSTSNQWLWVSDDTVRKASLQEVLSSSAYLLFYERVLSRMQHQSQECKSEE
USP17 block – human USP17-like deubiquitinase inhibition; A8MUK1; purified USP17, Ub-rhodamine cleavage fluorescence, 3 h; inhibition, % at 50 µM; 6.5% of 47,000 active
Numbers stand for hits; – = inactive; · = not tested or not shown. No stated cut-off is given here; in the data, active means inhibition above about 30%; inactive means the rest.

SMILES	USP30 block	USP17 block
Cc1ccc(C(=O)Nc2nnc3n2CCCS3)cc1	–	–
COc1ccc(-c2cc3c(=O)n(CC(=O)NCCCN4CCCC4)ncn3n2)cc1	47	60
Cc1ccc(CNC(=O)C2CCN(C(=O)c3cc(-c4cccnc4)n[nH]3)CC2)cc1	–	–
COc1ccccc1-c1cnn2c1NC(=O)CC2C(=O)Nc1ccc2c(c1)OCO2 (stereo not drawn)	–	–
COc1ccc2nc(NC(=O)c3cc4ccc5cccnc5c4[nH]3)sc2c1	–	–
CCc1ccc(-n2c(C)cc(/C=C3\C(=N)N4N=CSC4=NC3=O)c2C)cc1	–	46
O=C(O)c1ccc(CN(Cc2ccccc2)S(=O)(=O)c2ccc(Cl)cc2)cc1	–	–
O=C(Cc1cccc(Cl)c1)NCCN1CCC(O)(c2cccc(F)c2)CC1	34	–
Cc1cn[nH]c1C1CCCN(C(=O)CCc2nc3ccccc3[nH]2)C1 (stereo not drawn)	–	–
Cc1noc(C)c1COc1cccc(C(=O)Nc2ccccc2)c1	–	–
COc1ccc(Cn2c(=O)[nH]c3cc(C(=O)N4CCC(Cc5ccccc5)CC4)ccc3c2=O)cc1	37.3	–
Cc1cccc(-n2c(C)c(C)c3c(=N)n(CCCO)cnc32)n1	–	–
CCOC(=O)c1c(NC(=O)CNc2ccccc2Cl)sc(Cc2ccc3c(c2)OCO3)c1C	–	–
O=C(Cn1c(=O)n(CCCC(=O)NC2CCN(Cc3ccccc3)CC2)c(=O)c2ccccc21)Nc1cccc(Cl)c1	–	–
O=C(COc1ccc(Cl)cc1)Nc1onc2c1CCCC2	55.8	50.4
O=C(c1ccc(F)cc1-n1cnnn1)N1CCN(c2ccccc2)CC1	–	–
COc1ccccc1-c1cc2n(C)c(C)c(CCC(=O)NCc3ccccc3)c(=O)n2n1	–	–
O=C(Nc1ccc(N2CCN(Cc3ccc(F)cc3)C2=O)nc1)C1CCC1	63	60
O=C(Nc1cccc(Cl)c1)N1C[C@H]2C[C@H]3[C@](C1)(CN(Cc1cccnc1)S3(=O)=O)O2	–	–
COC(=O)c1ccc(Cn2nnc3c(=O)[nH]c(C4CCCN(S(=O)(=O)c5ccc(C)cc5)C4)nc32)cc1 (stereo not drawn)	36	–
O=C(Nc1cccc(Cl)c1Cl)c1ccc(N2CCCC2)nn1	–	·
CCOc1ccccc1NC(=O)Cn1c(-c2ccc3c(c2)OCO3)cn(-c2ccc(OC)cc2)c1=O	–	52
COc1cc(O)c2c(=O)cc(C)oc2c1CC=C(C)C	30.7	37.5
CC(=O)Nc1ccc(NC(=O)C2CCC(CNS(=O)(=O)c3ccc(F)cc3)CC2)cc1 (stereo not drawn)	31	–
Cc1nc(C2CN(C(=O)Cc3c(C)n[nH]c3C)CCO2)cc(=O)[nH]1 (stereo not drawn)	–	–
SMILES	USP30 block	USP17 block
CCc1ccc(NC(=O)COC(=O)c2n[nH]c3ccccc23)cc1	–	71
CC(=O)C1=C(C)Nc2nc3ccccc3n2C1c1ccco1 (stereo not drawn)	–	–
COc1ccc(-n2nnnc2CNC(=O)Nc2ccc(C)cc2)cc1	–	–
COc1cc2ccccc2cc1C(=O)NCc1ccccc1	–	–
Cc1ccc2nc3c(cc2c1)CN(Cc1ccco1)C(=O)O3	–	–
Cc1cccc(Nc2ccccc2C(=O)OCC(=O)Nc2ccc(N3CCOCC3)cc2)c1C	–	–
CC(Nc1cccc(C(F)(F)F)c1)C(=O)Nc1ccc2c(c1)OCO2 (stereo not drawn)	–	–
Cn1c(=O)c2sccc2n2c(CCC(=O)NC3CCCCC3)nnc12	–	·
Cn1nc(C(=O)N2CCC(c3ccccc3)C2)c2c1-c1ccsc1CC2 (stereo not drawn)	32	46
CC(=O)N1CC(C(=O)NCc2ccc3c(c2)OCO3)C1	–	–
Cc1nccc(-c2sc(C3CCN(C(=O)CN4CCCC4=O)CC3)nc2C)n1	–	–
Cc1cc(-c2cnc(NCc3cccc(F)c3)nc2-c2ccco2)on1	–	41
O=C(O)c1ccc(-c2cnn(-c3ccccc3)c2)nc1	–	–
Cc1nc(SCc2ccco2)c2oc3ccccc3c2n1	–	–
O=C(COC(=O)c1ccc(F)c(S(=O)(=O)N2CCOCC2)c1)NC1CCCCC1	–	–
O=C(CCc1nnc2n(Cc3ccc(Cl)cc3)c(=O)c3ccccc3n12)N1CCN(c2ccccn2)CC1	83	52
O=C1Oc2nc3ccccc3cc2CN1Cc1ccco1	–	52
N#Cc1cccc(NC(=O)COC(=O)c2n[nH]c3ccccc23)c1	–	47
